# Screening results deposited in PubChem BioAssay by National Center for Advancing Translational Sciences (NCATS).
# The list is not random: actives were taken first. Their share in the collection is about 9.3%.
# ELG1 genotox – induces genotoxicity in HEK293T cells with luciferase-tagged ELG1 | HEK293T ELG1-luciferase reporter, luminescence, 16 h | Potency, µM (series often up to 46 µM), for the others: at the top dose activity change, positive = activation, usual class: activators | 330,000 compounds, 1.3% hits | AID 504466; note: % of control where 0% means no effect; nearly all actives have a fitted effect of over 60% in size
#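 HEK293T cells expressing luciferase-tagged ELG1 were exposed to compound or DMSO vehicle for 16 hr at 37 °C and 5% CO2. Luciferase activity was then measured with ONE-Glo after 30 min at room temperature.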
# ELG1 repair inh – blocks ELG1-dependent DNA repair in HEK293T cells; HEK293T ELG1-luciferase reporter, luminescence, 16 h; DNA damage induced by 5-fluorouridine; Potency, µM (series often up to 46.1 µM), without a hit: at the top dose activity change, negative = inhibition, hits mostly inhibitors; 330,000 compounds, 2.3% hits; note: % is set by controls: 0 for no effect and ±100 for the full control effect; nearly all actives have a fitted effect of over 55% in size
#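 Step one: seed 2,000 cells per well. Step two: pin-transfer compound or DMSO alongside 5-fluorouridine. Step three: incubate 16 hr, 37 °C, 5% CO2. Step four: add ONE-Glo, wait 30 min, read luminescence.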
# Rab9 promoter act – Rab9 promoter activation | Huh7 Rab9 promoter-luciferase reporter, luminescence, 24 h | Potency, µM (series often up to 9.22 µM), for inactives: top-dose activation, negative = inhibition, hits mostly activators | 320,000 compounds, 2.8% hits; note: % of control where 0% means no effect; nearly all actives have a fitted effect of over 60% in size
#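 Rab9 promoter-driven luciferase in stably transfected Huh7 cells; 1500 cells/well rested 2 h, exposed to compound in DMSO for 24 h at 37 °C, 5% CO2. Luminescence read 10 min after adding luciferase reagent at ambient temperature.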
# SMN2 splice enh – SMN2 splice variant enhancement | Potency, µM (highest dose often 46.1 µM), for inactives: top-dose activity change, positive = activation, usual class: activators | AID 1458 | 210,000 compounds, 2.8% hits | HEK293 SMN2-luciferase splicing reporter, luminescence, 30-36 h; note: % of control where 0% means no effect; nearly all actives have a fitted effect of over 55% in size
#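 qHTS luciferase splicing reporter: luminescence rises when SMN2 exon 7 is included in transfected HEK293 cells. Compound exposure lasted 30-36 h at 37C, with 4.5 mM final sodium butyrate as control, followed by a ONE-Glo read.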
# FLuc counter – counter-screen for miR-21 project: firefly luciferase inhibitors or activators; P08659; purified FLuc, Km substrates, luminescence inhibition; Potency, µM (doses to about 57.5 µM), for inactives: at the highest dose activity change, negative = inhibition, hits mostly inhibitors; 360,000 compounds, 6.9% hits;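 note: plate controls were vehicle for no effect and reference inhibitor for full effect; nearly all actives have a fitted effect of over 55% in size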
# Target sequence (P08659 whole entry, looked up): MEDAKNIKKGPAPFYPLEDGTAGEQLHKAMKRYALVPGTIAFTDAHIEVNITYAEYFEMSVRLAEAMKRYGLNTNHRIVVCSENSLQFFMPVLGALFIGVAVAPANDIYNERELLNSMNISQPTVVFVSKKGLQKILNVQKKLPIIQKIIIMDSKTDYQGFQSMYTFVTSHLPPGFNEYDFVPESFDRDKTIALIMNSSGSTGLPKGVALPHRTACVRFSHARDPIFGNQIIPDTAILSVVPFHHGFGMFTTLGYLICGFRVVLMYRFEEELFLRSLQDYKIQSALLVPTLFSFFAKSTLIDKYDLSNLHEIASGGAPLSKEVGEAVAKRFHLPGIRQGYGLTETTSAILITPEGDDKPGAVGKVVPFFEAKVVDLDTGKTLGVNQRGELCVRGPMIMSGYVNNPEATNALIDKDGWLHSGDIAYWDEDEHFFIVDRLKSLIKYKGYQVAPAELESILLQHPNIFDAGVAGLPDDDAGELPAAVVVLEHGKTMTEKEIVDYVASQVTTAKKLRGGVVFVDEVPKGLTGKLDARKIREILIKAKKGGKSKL
#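 Purified P. pyralis luciferase, 10 nM final, with Km-level 10 uM D-luciferin and 10 uM ATP in 50 mM Tris acetate pH 7.5, 10 mM Mg acetate, 0.01% Tween-20, 0.05% BSA; 6-point qHTS titration about 60 µM downward; luminescence read.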
# NPC1 prom act – activates the NPC1 promoter. Huh7 NPC1 promoter luciferase reporter, 24 h. Potency, µM (top dose mostly 9.22 µM), without a hit: at the top dose activation, usual class: activators. 320,000 compounds, 2.4% hits; note: % of control where 0% means no effect; nearly all actives have a fitted effect of over 60% in size
#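 Huh7 cells stably carrying NPC1 promoter–luciferase, plated in Opti-MEM with 10% FBS for 2 h, were exposed to compound in DMSO for 24 h at 37 °C; luciferase reagent was added for 10 min and luminescence read.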
# An asterisk follows results filed as active; ? = inconclusive; . = no result given; [ ] = another dose, or the depositor's remark. Calls come from the whole dose curve; as a rule, active = well fitted curve in the direction sought with a large enough effect; inconclusive = small, poorly fitted or top-dose-only effect, or another doubt; inactive = no such curve, though single readings can be large; an effect the other way counts as inactive or inconclusive. Potency is the fitted concentration of half-maximal effect.
SMILES,ELG1 genotox,ELG1 repair inh,Rab9 promoter act,SMN2 splice enh,FLuc counter,NPC1 prom act
COc1ccccc1CNC(=O)CCCn1c(=O)c2ccccc2n(Cc2ccccc2C#N)c1=O,.,.,.,-8.1%,-4.6%,.
O=c1c(S(=O)(=O)c2ccccc2)cn(Cc2ccc(F)cc2)c2cc(N3CCOCC3)c(F)cc12,.,.,.,.,-1.4%,.
C[C@H](CO)N1C[C@H](C)[C@@H](CN(C)C(=O)NC2CCCCC2)Oc2c(NC(=O)Cc3ccccc3)cccc2C1=O,-3.0%,10.1%,.,.,.,.
C=CCn1c(C)cc(C(=O)COC(=O)/C=C/c2cccc(OC)c2)c1C,-2.5%,-23.6%,1.2%,-1.4%,?,0.0%
O=C(Oc1ccc2ccccc2c1)C1CCC1,0.3%,4.8%,0.0%,.,23.9µM*,-2.0%
Cc1ccc(C(=O)NN2C(=O)/C(=C/c3cn(C)c4ccccc34)SC2=S)cc1,-4.4%,1.3%,8.2%,10.4%,?,13.7%
O=C(Cc1ccc(F)cc1)Nc1cccc(-c2cn3c(n2)SCC3)c1,0.4%,16.4µM*,0.0%,-45.7%,?,-0.4%
O=C1C(Cl)=C(NCCN2CCCCC2)C(=O)c2ccccc21,-24.0%,20.6µM*,-34.6%,-115.1%,-4.2%,-46.7%
O=C1NN(c2ccc(F)cc2)C(=O)/C1=C\C=C\c1ccco1,8.7%,-1.1%,6.2%,18.6%,?,1.4%
Cc1ccc(NC(=O)C2C(=O)N(C)c3ccccc32)cc1 (stereo unspecified),8.7%,?,25.5%,?,4.78µM*,17.8%
Cc1ccc(C)c(N2CCN(c3ncnc4c3cnn4-c3ccccc3)CC2)c1,-1.8%,?,0.1%,-17.8%,-5.2%,2.3%
COc1ccc(C)cc1S(=O)(=O)Nc1cccnc1,1.5%,0.0%,12.5%,0.2%,-2.5%,7.9%
Cc1occc1C(=O)O/N=C(\N)c1ccc(Cl)cc1,?,?,3.98µM*,.,9.53µM*,?
CCC(=O)Nc1ccc(Nc2nc(C)c([N+](=O)[O-])c(Nc3ccc(NC(=O)CC)cc3)n2)cc1,-0.2%,11.6µM*,-2.2%,5.5%,5.3%,1.3%
CCOC(=O)C1CCN(C(=O)Cn2nc(CC)n3c(cc4sccc43)c2=O)CC1,.,.,.,-6.5%,-10.7%,.
O=c1c(Cc2c(F)cccc2Cl)c(O)ccn1CCCN1CCOCC1,0.5%,-11.4%,-2.8%,18.7%,3.7%,1.2%
CCCCOc1ccc(N=Cc2ccc[nH]2)cc1,4.7%,?,15.8%,.,3.79µM*,1.2%
O=C(Nc1nnc(SCc2ccccc2F)s1)C1=COCCO1,10.3µM*,?,3.55µM*,.,16.9µM*,2.51µM*
O=C(Cn1c(=O)n(-c2ccccc2Cl)c(=O)c2sc3ccccc3c21)NC1CCCC1,.,.,.,-3.8%,-1.8%,.
COc1ccc(OCc2cc(C(=O)N3CCCCCC3)no2)c(Cl)c1,?,?,?,.,19µM*,?
Cn1c(-c2ccncc2)nc2ccccc21,7.3%,-21.0%,0.0%,.,6.0%,0.0%
O=C(N/N=C/c1cc2c(cc1Br)OCO2)c1c[nH]c2ccccc12,7.8%,-1.7%,2.51µM*,11.2µM*,9.53µM*,2.51µM*
O=C(N/N=C/c1ccccn1)c1ccc(Cl)cc1,18.3µM*,?,3.16µM*,.,8.49µM*,?
CCCOc1ccc(Cl)cc1/C=C1/C(=O)ON=C1C,-1.0%,?,2.9%,.,-19.8%,6.1%
Cc1cccnc1NC(=O)c1csnn1,-1.1%,-7.6%,7.0%,.,3.1%,0.0%
SMILES,ELG1 genotox,ELG1 repair inh,Rab9 promoter act,SMN2 splice enh,FLuc counter,NPC1 prom act
O=C(Nc1ccccn1)c1ccc(CN(c2ccccc2)S(=O)(=O)c2ccccc2)cc1,-17.0%,18.3µM*,3.2%,-31.1%,4.2%,0.7%
O=C(CN1CCC(C(=O)c2ccc3c(c2)OCCO3)CC1)NCc1ccccc1,-5.7%,-11.4%,-2.1%,.,-1.9%,-2.7%
COc1ccccc1OCCCCOc1ccccc1F,7.8%,?,27.1%,-9.3%,13.5µM*,25.3%
COc1ccc(NC(=O)CSc2nc3ccncc3[nH]2)c(OC)c1,-0.5%,-1.0%,-4.7%,-40.8%,-1.0%,-2.8%
O=C(Cn1c(=O)n(Cc2ccc3c(c2)OCO3)c(=O)c2oc3ccccc3c21)Nc1ccc(F)cc1,.,.,.,.,1.2%,.
Cc1ccccc1-n1c(C)cc(/C=N/NC(=O)c2ccncc2)c1C,7.9%,?,14.7%,3.9%,3.79µM*,21.4%
COc1ccc(CNC(=O)/C=C/c2cc([N+](=O)[O-])ccc2OC(F)F)cc1,-1.5%,-24.4%,0.8%,-5.7%,3.2%,-1.6%
CCn1cc(C(=O)NCc2ccco2)c(=O)c2cc(S(=O)(=O)N3CCC(C)CC3)ccc21,-7.0%,10.3µM*,-1.0%,-16.3%,-2.9%,-2.3%
CCS(=O)(=O)c1ccccc1C(=O)N(Cc1cccnc1)c1nc2cc(C)c(C)cc2s1,.,.,.,.,21.3µM*,.
O=C(N=Nc1c(O)n(Cc2ccccc2)c2ccccc12)c1ccncc1,-6.3%,18.3µM*,8.2%,.,23.9µM*,11.5%
Oc1ccc(/C=N/NC(=S)NC2CC3CCC2C3)cc1 (stereo unspecified),?,?,?,.,?,3.16µM*
CC1CCN(c2ccc(NC(=O)c3cccnc3)cc2)CC1,11.4%,?,?,28.2µM*,12µM*,?
CC(=O)c1c(C)[nH]c(C(=O)NCCC2=CCCCC2)c1C,9.2µM*,?,?,?,12µM*,3.55µM*
CS(=O)(=O)N1CCC(C(=O)Nc2ccccc2F)CC1,2.3%,6.0%,-5.4%,?,0.3%,-2.7%
Cc1cccc(C(=O)NCc2cn3cccc(C)c3n2)c1,.,.,.,.,2.0%,.
COc1ccc(-c2nc(CN3CCN(c4ncnc5ccccc45)CC3)c(C)o2)c(OC)c1,-17.5%,7.3µM*,-34.3%,.,-0.4%,-20.3%
O=C(NCCO)C1CCN(C(=O)c2ccc(-c3ccccc3)cc2)CC1,3.5%,7.7%,-0.5%,.,5.4%,-0.4%
O=[N+]([O-])c1cc(-c2nc(-c3ccccc3)no2)ccc1N1CCCCC1,.,.,.,.,-1.0%,.
COC(=O)CC1(C(=O)OC)Oc2ccc(Br)cc2C(=O)N1c1cc(Cl)c(Cl)cc1Cl (stereo unspecified),-3.9%,16.4µM*,-4.9%,.,-1.7%,-4.1%
COC(=O)c1c(NC(C)=O)sc(C(=O)Nc2ccccc2F)c1C,?,?,?,7.08µM*,-0.1%,?
